# This is a sample that favours compounds with a hit; in the whole collection about 7.2% have one here.
# hNpr1 antagonist: Natriuretic polypeptide receptor (hNpr1) antagonism - Primary qHTS | HEK293 hNpr1 GloSensor cGMP, ANP-stimulated luminescence | Atrial natriuretic peptide receptor 1 (Homo sapiens), P16066 | Potency, µM (series often up to 46.3 µM), hits mostly inhibitors | 1.6% of 76,000 active; calls by dose curve; note: nearly all actives have a fitted effect of over 60% in size
#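 Compound pre-incubated 30 min at room temperature on GloSensor-loaded HEK293 cells stably carrying hNpr1 and the pGS-40F cGMP biosensor. Stimulation uses hNppA at 0.1 nM final; luminescence is taken at baseline and 20 min post-agonist.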
# HEK293 viab: GF-AFC viability counterscreen for inhibitors of alpha-synuclein gene (SNCA) expression; 0.12% of 150,000 active; Potency, µM (series often up to 57.1 µM), most hits filed as cytotoxic; HEK-293-SNCA-luc viability, GF-AFC fluorescence, 24 h; note: nearly all actives have a fitted effect of over 30% in size
#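 HEK-293-SNCA-luc cells (1500/well) plated 24 h, then exposed 24 h to a dilution series; GF-AFC added 30 min at 37C, fluorescence 405/540 nm; normalised to medium-only and DMSO wells, Hill fit.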
# 3T3 cytotox: Cytotoxic Profiling in NIH 3T3 Cell Line of Diverse Libraries Using Quantitative High-Throughput Screening. NIH 3T3 viability, CellTiter-Glo ATP luminescence, 48-72 h. Potency, µM (series often up to 96.7 µM), usual class: inhibitors. 4.3% of 94,000 active; note: nearly all actives have a fitted effect of over 55% in size
#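 ATP-dependent luminescence (CellTiter-Glo) served as the viability signal for NIH 3T3 cells treated with compound for 48 or 72 hr at 37 °C.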
# SNCA expr inh: Primary qHTS assay for inhibitors of alpha-synuclein gene (SNCA) expression. HEK-293 SNCA-luciferase knock-in, luminescence, 24 h. Potency, µM (titrated, usually from 57.2 µM), actives largely listed as inhibitors. 0.17% of 140,000 active. AID 1671194, 2021; note: nearly all actives have a fitted effect of over 45% in size
# Luciferase inh: Firefly luciferase inhibition profiling of diverse chemical library using quantitative high-throughput screening | purified P. pyralis luciferase, luminescence, biochemical | 2.5% of 76,000 active | Potency, µM (top dose mostly 115 µM), actives largely listed as inhibitors | Luciferin 4-monooxygenase (Photinus pyralis), P08659 | AID 1347043, 2019; note: nearly all actives have a fitted effect of over 65% in size
# Target sequence (P08659 whole entry, looked up): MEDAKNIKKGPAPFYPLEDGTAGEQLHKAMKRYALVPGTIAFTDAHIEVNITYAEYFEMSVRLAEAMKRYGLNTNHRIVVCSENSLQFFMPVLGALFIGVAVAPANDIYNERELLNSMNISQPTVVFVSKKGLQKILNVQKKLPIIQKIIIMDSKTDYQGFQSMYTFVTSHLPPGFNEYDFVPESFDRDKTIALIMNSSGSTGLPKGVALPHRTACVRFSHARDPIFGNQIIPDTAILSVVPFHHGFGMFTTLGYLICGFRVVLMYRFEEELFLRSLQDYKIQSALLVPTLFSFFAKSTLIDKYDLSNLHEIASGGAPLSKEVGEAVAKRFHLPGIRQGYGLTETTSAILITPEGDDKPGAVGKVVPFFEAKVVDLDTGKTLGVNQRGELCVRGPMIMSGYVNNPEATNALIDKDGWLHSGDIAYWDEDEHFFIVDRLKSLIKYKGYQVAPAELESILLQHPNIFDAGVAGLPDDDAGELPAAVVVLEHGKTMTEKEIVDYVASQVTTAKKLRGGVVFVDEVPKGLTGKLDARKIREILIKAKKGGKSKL
#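 Luminescence read by CCD imaging after purified firefly luciferase (10nM final) was added to substrate buffer holding 10uM D-luciferin and 10uM ATP, pH 7.5, pre-dosed with compound.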
# HEK cytotox: Cytotoxic Profiling in HEK 293 Cell Line of Diverse Libraries Using Quantitative High-Throughput Screening | HEK 293 viability, ATP luminescence (CellTiter-Glo), 48-72 h | Potency, µM (series often up to 115 µM), usual class: inhibitors | 6.6% of 94,000 active | AID 1345083, 2018; note: nearly all actives have a fitted effect of over 60% in size
#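 Luminescence from cellular ATP, measured with CellTiter-Glo, indicates HEK 293 viability. Cells plated at 250 cells/well are treated with compound for 48 or 72 hr at 37 degree Celsius before reagent addition.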
# Hits are given with their value; – = inactive; ? = inconclusive; · = no result given; [ ] = dose if it differs, or a comment. Unless noted, calls come from the whole dose curve; as a rule, active = well fitted curve in the direction sought with a large enough effect; inconclusive = small, poorly fitted or top-dose-only effect, or another doubt; inactive = no such curve, though single readings can be large; an effect the other way counts as inactive or inconclusive.
SMILES,hNpr1 antagonist,HEK293 viab,3T3 cytotox,SNCA expr inh,Luciferase inh,HEK cytotox
CC(C)C(=O)Nc1cccc(NC2=NS(=O)(=O)c3ccccc32)c1,·,–,·,–,·,·
O=C(O)CCC(=O)N1CCC2(CC1)Cc1ccccc1N(C(=O)c1ccc(Cl)cc1)C2,·,–,31.6µM,–,·,–
COc1ccc(C)cc1NC(=O)c1ccc2c(c1)C(O)CCCCCN2C (stereo unspecified),–,–,?,–,–,?
CN1CCN(Cc2ccc(Nc3cnc4ccc(N5CCOCC5)nn34)cc2)CC1,–,–,–,?,–,?
CSCCNC(=O)C1CCCN(c2nccc(Nc3ccccc3F)n2)C1 (stereo unspecified),·,–[12.5 µM],25.1µM,–,·,?
CCC1(N2CCN(C)CC2)CCN(S(=O)(=O)c2ccccc2)C1 (stereo unspecified),–,–,–,–,–,–
CN1CCc2c([nH]c3ccccc23)C12CCN(C(=O)c1cccn1C)CC2,–,–[12.5 µM],–,–,–,?
CCn1cc(S(=O)(=O)N2CCCC2Cc2noc(-c3ccccc3)n2)cn1 (stereo unspecified),·,–,?,–,·,44.7µM
COc1ccc(-c2cn3c(n2)CO[C@@H](CNC2CCC2)C3)cc1,–,–,–,–,56µM,–
Cc1ccc(C(=O)N(C)C2CCCc3ccccc32)cc1 (stereo unspecified),–,?,?,–,35µM,79µM
CCC(=O)N1c2ccccc2CC1c1nc(C(C)C)no1 (stereo unspecified),–,–,–,–,?,–
Cc1cccc(-c2cccc(CN3CCC(NC(=O)c4ccc(Cl)cc4)CC3)c2)c1,·,?,–,–,·,–
COc1cccc(CCC2CCCN(C(=O)c3ccoc3C)C2)c1 (stereo unspecified),–,–,?,–,–,31.6µM
O=C(NCc1ccccc1)N1CC(Oc2ccc(-c3nc(-c4ccccc4)no3)cc2)C1,?,–,–,–,2.5µM,?
COCC(=O)Nc1ccc(-c2noc([C@@H]3CCCN3C)n2)cn1,–,–,–,–,?,–
Cc1cccc(-c2cccc(CN3CCC(NC(=O)c4ccccc4)CC3)c2)c1,·,–,25.1µM,–,·,35.5µM
Cc1cnc(CNC(=O)c2cc(CN3CCC(Cc4ccccc4)CC3)on2)cn1,–,–,–,–,–,?
O=C1Cc2c(-c3ccccc3)n[nH]c2CN1CCc1ccncc1,–,–,?,–,–,–
Cn1cc(-c2ccccc2)c2nc(COc3ccc(Cl)cc3)cn2c1=O,–,?,50.1µM,–,–,?
c1ccc(CC2=NOC3(CCN(Cc4c[nH]c5ccccc45)CC3)C2)cc1,·,–,31.6µM,–,·,50.1µM
O=C1Nc2ccc(/C=C/c3ccccc3)cc2C(=O)N2C[C@H](O)C[C@@H]12,–,–,?,–,?,?
CC1=C[C@@H](CO)[C@H](C(C)C)C[C@H]1CC(=O)N1CCN(c2ccccn2)CC1,–,–,?,–,?,100µM
CCC1Oc2ccc(NC(=O)C3CCCC3)cc2CN(Cc2ccccc2Cl)C1=O (stereo unspecified),–,–,?,–,–,79µM
C#CCNC(=O)C[C@@H]1c2nc(NC(=O)c3ccc(C(C)(C)C)cc3)sc2C[C@@H]2[C@](C)(CO)[C@H](O)CC[C@]21C,–,–,31.6µM,–,35.5µM,?
COc1ccc(CN2CCc3nc(C(=O)NCc4cccc(F)c4)oc3CC2)cc1OC,–,–,?,–,–,?
SMILES,hNpr1 antagonist,HEK293 viab,3T3 cytotox,SNCA expr inh,Luciferase inh,HEK cytotox
CC(C)(C)c1ccc(C(=O)NCc2nnc3c(-c4nc(C5CC5)no4)cccn23)cc1,–,–,?,–,16µM,?
O=C(NC1CCCCCC1)C1CCc2nnc(C3CCN([S+](=O)([O-])c4ccccc4Cl)CC3)n21 (stereo unspecified),·,–[12.5 µM],?,–,·,–
Cc1nc(-c2c3n(c(=O)n(CC(=O)NCc4ccc(Cl)cc4)c2=O)CCCCC3)no1,–,–,–,–,–,–
COc1ccc(C(=O)N2CCOCC3(CN(Cc4ccccc4)C3)C2)c(OC)n1,–,–,31.6µM,?,–,44.7µM
O=C(c1ccc(Cl)cc1)N1CCOCC12CCN(CCc1ccccc1)CC2,–,–,?,–,–,?
c1coc(CNC2(Cc3cc(CN4CCOCC4)on3)COC2)c1,–,–,–,–,–,–
O=C(c1ccc2cc[nH]c2c1)N1CCC(n2cc(-c3nc(-c4ccccc4)no3)nn2)CC1,–,–,?,–,?,39.8µM
O=C1N(Cc2ccc(F)c(F)c2)CCCC12CCN(c1nc3ccccc3o1)C2 (stereo unspecified),–,–,39.8µM,–,39.8µM,?
COc1ccc(-c2cc3c(=O)n(CCNC(=O)c4sccc4C)ccn3n2)cc1,–,–,–,–,4.5µM,?
COc1ccc(-c2cc(N3CCCN(C(=O)c4ccccc4Cl)CC3)n[nH]2)cc1,–,–,–,–,–,?
CCC(CC)C(=O)Nc1cccc(-c2nc3cccnc3s2)c1,·,–,·,–,·,·
COc1ccc(CCc2nc3nccc(-c4ccc(OC)c(OC)c4)n3n2)cc1,–,–,?,–,?,35.5µM
COc1ccc(-c2cn3c(n2)CO[C@@H](CNC(=O)c2ccccc2OC)C3)cc1,–,?,–,–,?,71µM
Cc1ccc(S(=O)(=O)N[C@H]2CC(C)(C)[C@@H]3C[C@@](C)(O)CC[C@]23CCC(=O)NCCc2c[nH]c3ccccc23)cc1,–,–,79µM,–,–,?
O=[S+]([O-])(Nc1ccccc1)c1ccc2c(c1)OCCN(Cc1ccncc1F)C2,?,–,?,–,–,?
COc1ccc(-c2cc3c(=O)n(CCNC(=O)c4ccc(OC)c(OC)c4)ccn3n2)cc1,–,–,–,–,?,?
CC1(C(=O)NCC2CC2)CCCc2cnc(NCc3ccccc3)nc21 (stereo unspecified),–,–,?,?,–,?

# Screens: PubChem, National Center for Advancing Translational Sciences (NCATS)
